Data: the supplement of paper PMC6555819

Legend:
Assay in all cases: PBM binding z-score (relative to random genomic background probes); higher = stronger binding; sequences stand for … in GC…GCGATTGACAGCGTAGAATGAAGG
[1] = system: FXR:RXRa (NR concentration 270 nM, RXRa partner concentration 90 nM)
How it was run: (§1)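 Probes were double-stranded and carried 34-nt variable regions with direct-repeat seeds, single-nucleotide variants, half-site ablations and random human genomic background sequences, printed on custom Agilent 4×180K protein-binding microarrays. Arrays were incubated 1 h with ligand-free nuclear receptor dimers in PBS pH 7.4, 2% milk, 0.02% Triton X-100, 1 mM DTT, 0.2 mg/mL BSA and 0.4 mg/ml salmon testes DNA. Antibodies against each partner (one per run) detected binding, and scanned fluorescence was regression-normalized. Binding z-scores use the random background probes as reference.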

[2] = system: LXRa:RXRa (NR concentration 270 nM, RXRa partner concentration 90 nM)
How it was run: as §1

[3] = system: LXRa homodimer (NR concentration 270 nM)
How it was run: as §1

[4] = system: LXRb:RXRa (NR concentration 270 nM, RXRa partner concentration 90 nM)
How it was run: as §1

[5] = system: LXRb homodimer (NR concentration 270 nM)
How it was run: as §1

[6] = system: PPARa:RXRa (NR concentration 270 nM, RXRa partner concentration 90 nM)
How it was run: as §1

[7] = system: PPARg:RXRa (NR concentration 180 nM, RXRa partner concentration 90 nM)
How it was run: as §1

[8] = system: PPARg:RXRa 270nM:90nM, anti-RXR (NR concentration 270 nM, RXRa partner concentration 90 nM)
How it was run: as §1

[9] = system: PPARg:RXRa 30nM:10nM, anti-RXR (NR concentration 30 nM, RXRa partner concentration 10 nM)
How it was run: as §1

[10] = system: PPARg:RXRa 90nM:30nM, anti-RXR (NR concentration 90 nM, RXRa partner concentration 30 nM)
How it was run: as §1

Sequence | PBM binding z-score [1] | PBM binding z-score [2] | PBM binding z-score [3] | PBM binding z-score [4] | PBM binding z-score [5] | PBM binding z-score [6] | PBM binding z-score [7] | PBM binding z-score [8] | PBM binding z-score [9] | PBM binding z-score [10]
AGAATGAGGTTAAGATGAGGGAAACAGAATACAT | 2.41 | 2.35 | 0.0375 | 1.84 | 0.124 | 3.52 | 2.55 | 2.24 | 1.31 | 1.78
ATCGAAAGGTCGTGAGGGGAGTATACAGAAAGGC | 5.36 | 4.07 | 0.475 | 3.55 | 1.22 | 5.08 | 3.7 | 4.21 | 1.39 | 3.1
GCAGACAGGTGCAACGCAGGTAACTCAGGGTGGC | -0.722 | -0.509 | -0.668 | -0.958 | -1.31 | -0.475 | 0.119 | -0.844 | -0.761 | -0.904
GATACAGGGTCAAGGCCCGAGTACGCGTATTGAT | 6.52 | 4.01 | -0.361 | 3.39 | -0.411 | 5.39 | 5.65 | 5.62 | 2.48 | 4.12
TAGCCTAGGTCATGGCCCAGTATACCACGCGAAC | 4.7 | 3.85 | 0.774 | 2.64 | -0.293 | 4.33 | 4.27 | 3.99 | 1.14 | 2.95
ATCGAAAGGTCGTGAGGAGAGTATACAGAAAGGC | 5.47 | 4.45 | 0.57 | 3.32 | 1.13 | 4.93 | 3.66 | 4.22 | 1.53 | 2.94
GATACAGGGTCAGGTAGAGGCCAGAGTATGGAAA | 4.61 | 2.74 | -0.128 | 2.58 | -0.154 | 4.6 | 3.75 | 3.23 | 0.959 | 2.07
CCTAATGGGCCATTCAGAGGTCATTGATCATATG | 2.75 | 4.67 | 6.94 | 4.05 | 1.04 | 3.68 | 1.37 | 2.27 | 0.458 | 1.54
TCTAGTTGGTCGAAGGTCACACACTCGAAATGCG | 2.91 | 3.2 | 1.24 | 3.38 | 0.802 | 4.57 | 7.43 | 7.58 | 6.89 | 7.98
TCTATTAGTTGATGGGCAACCGACGAGTCCGTTT | 0.353 | 0.502 | -0.0154 | 0.186 | 0.322 | -0.00429 | 0.0134 | 1.55 | 3.41 | 2.29
ACTAGCAGGCCAAGGGTCACTCAGGATTAGTCCG | 2.7 | 2.61 | 0.0255 | 2.69 | -0.237 | 4.39 | 7.87 | 7.62 | 6.72 | 8.16
CCGACTGGGGGATAAGGTTACCATAAGCCAGCCC | 0.506 | 2.65 | -0.0985 | 2.4 | 2.01 | 1.91 | 1.43 | 2.38 | 1.06 | 2.07
TGAATGAGGTTATATGATCAGGGAACGTTGCAAA | 1.85 | 1.48 | -0.0351 | 1.25 | 0.134 | 2.97 | 1.44 | 1.76 | 1.05 | 1.45
TCTTGGAGATCAACAGGAGGTTAAGAAAGATCGA | 0.373 | 1.25 | -0.0581 | 0.942 | -0.782 | 1.44 | 0.02 | 1.23 | 2.38 | 1.62
GGAAAGAGGGCAAGTTGATAGCAGAGTTTGATGG | 1.6 | 1.58 | 0.345 | 1.25 | 0.718 | 2.15 | 1.14 | 1.59 | 0.606 | 1.04
CCTCGGAGGACAACAGGAGGTCAGCGCTGCCAGA | 1.63 | 2.48 | 1.84 | 1.66 | -0.537 | 2.37 | 0.445 | 0.734 | -0.791 | 0.307
CCGAGTGGGGCAAAGGTTACCATACTCAGTACGA | 1.45 | 1.82 | 0.144 | 2.37 | -0.506 | 5.65 | 11 | 9.62 | 8.52 | 11
TCATATAGGTAAAGGCTAGGTGAAAGTCCGATCT | 1.01 | 0.707 | -0.194 | 0.441 | -0.41 | 1.71 | 1.18 | 2.39 | 3.57 | 2.98
CAAACTAGGTCAAAGGTCAAAGGCGAGCCAACCA | 8.49 | 7.21 | 4.91 | 7.14 | 2.68 | 7.65 | 14.2 | 11.5 | 14.7 | 13.9
CCTACTGGGCCAAAGGTCGTTGATTCCAATGCTC | 1.29 | 1.46 | -0.124 | 1.91 | -0.505 | 5.3 | 11.1 | 9.69 | 9.46 | 10.5
TCTTGTAGATCAATAGAGGGTAAGAAAGTGCGCT | 0.692 | 0.902 | -0.251 | 0.517 | 0.175 | 0.606 | -0.216 | 1.19 | 2.61 | 2.29
CCTTACGGGTCACTGACAGGGTATAGCATTTGGA | 4.47 | 3.35 | 0.0232 | 2.72 | -0.363 | 4.64 | 3.98 | 4.07 | 1.2 | 2.69
AGAATGAGTTTATTAAGATCAGGGAATTGCGGTC | -0.0233 | -0.176 | 0.0886 | -0.353 | 0.198 | -0.254 | 0.0616 | -0.094 | -0.0755 | -0.195
